The full list was thinned out, with hits kept by preference.
ClpP mod – qHTS Assay for Activators of ClpP. ATP-dependent Clp protease proteolytic subunit (Bacillus subtilis (strain 168)), P80244. Potency, µM (series often up to 57.5 µM). 340,000 tested, 1.9% active. AID 651965, 2013. purified B. subtilis ClpP, FRET peptide cleavage, 20 min; active = well fitted falling curve with a large enough effect; inconclusive = small, poorly fitted or top-dose-only effect; inactive = no such curve, though single readings can be large or run the other way; also: the source files actives as falling curves though it sought activators and does not explain the sign; nearly all actives have a fitted effect of over 65% in size
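Purified B. subtilis ClpP, 10 microg/mL final in Tris/HCl pH8 with KCl, BSA, glycerol and Tween-20, cleaved an Abz/nitrotyrosine-quenched decapeptide. Fluorescence (ex 320, em 430) was read at 0 and 20 min at room temperature. Delta was normalized to 5.8 microM ADEP and DMSO/no-enzyme controls.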
GALK inhibitor – galactokinase (human) inhibition. Purified GALK, Kinase-Glo residual ATP luminescence. 270,000 tested, 0.007% active. Potency, µM (series often up to 57.5 µM), hits mostly inhibitors. P51570. AID 1868
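Luminescence from leftover ATP (Ultra-Glo luciferase/luciferin) served as read-out after a 1 h room-temperature reaction of 5 nM GALK with 35 uM ATP and 100 uM galactose.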
Eya2 phos inh – blocks the phosphatase activity of human Eya2; O00167; AID 488837; recombinant Eya2, OMFP fluorescence dephosphorylation (OMFP is methylfluorescein phosphate); 330,000 tested, 0.006% active; Potency, µM (top dose mostly 76.9 µM), most hits filed as inhibitors
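Eya2 protein (added as 0.2 uM solution) was preincubated with compound for 10 min at ambient temperature in 50 mM HEPES pH 7.5, 50 mM NaCl, 5 uM MgCl2, 0.05% BSA, 1 mM DTT. OMFP (added at 50 uM) then reacted 10 min; fluorescence read at 485/525 nm.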
USP2a block – blocks human ubiquitin-specific protease USP2a. O75604. USP2 core, Ub-CHOP2 coupled fluorogenic reporter, 485/531. Potency, µM (series often up to 38.3 µM), hits mostly inhibitors. 330,000 tested, 0.01% active
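Deubiquitinase activity read as fluorescence (485/531 nm) after Ub-CHOP2 cleavage activates the enterokinase reporter on its substrate; USP2 core 10nM, Ub-CHOP2 and substrate 25nM each, 30min compound preincubation then 60min RT; data normalized to NEM, curves fitted.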
Large screens that a line does not name were inactive; ! = not confirmed by another sample. Unless noted, calls follow the shape of the dose curve; as a rule, active = well fitted inhibition curve with a large enough effect; inconclusive = small, poorly fitted or top-dose-only effect, or effect the other way; inactive = flat fitted curve, though single readings scatter.

N#Cc1nc(-c2ccc(OCc3ccc(Cl)cc3)cc2)oc1N1CCCCC1	none (no result: GALK inhibitor, Eya2 phos inh, USP2a block)
O=[N+]([O-])c1ccc2sc(SCc3nc4ccccn4c3Br)nc2c1	none (no result: ClpP mod)
NS(=O)(=O)c1ccc(NC(=O)CSc2ccccc2)cc1	none
O=C(Cn1nc(-c2ccccc2Cl)ccc1=O)Nc1ccccc1-c1ccccc1	ClpP mod 14µM
CN1CCc2c(sc3nc(SCC(=O)N4CCOCC4)nc(N)c23)C1	ClpP mod inconclusive
Cc1ccc(-c2nn(-c3ccccc3)cc2C=C2C(=O)CC(C)(C)CC2=O)cc1	none
O=Cc1cn(-c2ccccc2)nc1-c1cc2c(ccc3ccccc32)oc1=O	ClpP mod 5.6µM
Cc1ccccc1CCNC(=O)c1cc(C2CC2)nc2c1cnn2C(C)C	none (no result: GALK inhibitor)
COc1ccc(-c2cc(C(=O)N3CC(C)CC(C)C3)c3ccccc3n2)cc1 (stereo not given)	ClpP mod 28µM (no result: GALK inhibitor)
COc1ccccc1-c1nc(C#N)c(N2CCN(Cc3ccccc3)CC2)o1	ClpP mod 28µM
Cn1c(=O)c2c(nc(CN3CCN(C(=O)c4ccco4)CC3)n2Cc2cccc(Cl)c2)n(C)c1=O	none
CCc1cc(=O)oc2c(C)c(O[C@@H]3O[C@H](CO)[C@@H](O)[C@H](O)[C@H]3O)ccc12	ClpP mod 28µM (no result: GALK inhibitor)
COc1ccc(N2CCN(CCNC(=O)Nc3cc(Cl)ccc3OC)CC2)cc1	none
CCSc1nc2c(c(=O)[nH]1)C(c1ccncc1)C(C(=O)OC)=C(C)N2 (stereo not given)	none
CCC1C(C#N)=C(SCC(N)=O)NC2=C1C(=O)CC(C)(C)C2 (stereo not given)	none
Cc1c(CC(=O)NCCc2ccccc2)c(=O)oc2c(C)c3occ(C(C)(C)C)c3cc12	ClpP mod 31.6µM (no result: GALK inhibitor, Eya2 phos inh, USP2a block)
Cc1cc(C)c2cc(C(=O)N3CCC(Cc4ccccc4)CC3)[nH]c2c1	none (no result: ClpP mod)
COc1ccc(Cl)cc1NC(=O)c1cc(-c2cc(C)ccc2O)n[nH]1	none (no result: ClpP mod)
CCC(=O)N1CCN(c2cc(NCC3CCCO3)c(F)cc2[N+](=O)[O-])CC1 (stereo not given)	none (no result: ClpP mod)
CCOC(=O)C1C(c2ccccc2)C(C(=O)OCC)C1c1ccccc1 (stereo not given)	none
COc1ccc(CC(=O)Nc2nnc(-c3cccc([N+](=O)[O-])c3)s2)cc1	none (no result: GALK inhibitor)
CCOc1ccccc1C(=O)NCCN1CCC(n2c(=O)[nH]c3ccccc32)CC1	ClpP mod 2.82µM (no result: GALK inhibitor, Eya2 phos inh, USP2a block)
O=C(NCC1CCCN(Cc2nccs2)C1)c1cccc2ccccc12 (stereo not given)	ClpP mod 35µM
CS(=O)(=O)N1CCN(C(=O)c2cc(-c3cccs3)nc3ccccc23)CC1	ClpP mod 11µM
C/C=C(\C)C(=O)OC1c2c(ccc3ccc(=O)oc23)OC(C)(C)C1OC(C)=O (stereo not given)	ClpP mod 32µM
O=C(COc1cccc(Br)c1)N/N=C1\CCSC1	ClpP mod 22µM
O=C1C(SC(F)(F)C(F)F)=C(C(F)(F)F)OC2C3C=CC(C3)C12 (stereo not given)	ClpP mod 16µM
COc1ccc(CCNC(=O)CSc2ccsc2[N+](=O)[O-])c(OC)c1	none
NC(=O)c1c(NC(=S)Nc2ccccc2)sc2c1CCCC2	none (no result: ClpP mod)
CCC1CCCCN1C(=O)COC(=O)c1n[nH]c2ccccc12 (stereo not given)	ClpP mod inconclusive
Cc1ccc(CN2CCSc3ccc(C(=O)NCc4ccc(OC(C)C)cc4)cc32)cc1	none (no result: GALK inhibitor, Eya2 phos inh, USP2a block)
CCNC(=S)Nc1cccc(S(=O)(=O)NC2=NCCC2)c1	none (no result: ClpP mod)
Cc1ccc2nc(-c3ccccc3)cc(C(=O)NCCCn3ccnc3)c2c1	ClpP mod 16µM
CCC1(CC)Cc2ccccc2-c2nc(NCCO)[nH]c(=O)c21	ClpP mod 6.3µM
OC(CNCC#Cc1ccccc1)c1ccccc1 (stereo not given)	none
c1ccc(-c2cc(-c3ccncc3)nc3ccc4ccccc4c23)cc1	ClpP mod 22.4µM
O=S(=O)(c1cc(Cl)cc(Cl)c1)N1CCN(c2nc(-c3cccs3)nc3ccccc23)CC1	none (no result: GALK inhibitor, Eya2 phos inh, USP2a block)
CC1(C)CC[C@]2(C(=O)O)CC[C@]3(C)C(=CCC4[C@@]5(C)CC[C@H](O)C(C)(C)C5CC[C@]43C)C2C1 (stereo not given in full)	none (no result: GALK inhibitor)
CCCN1CCN(CCCNC(=O)c2cc3c(=O)n(C)c4ccccc4c3n2C)CC1	none
COC(=O)c1ccccc1NC(=O)Cc1nc(-c2ccc(OC)cc2)no1	ClpP mod 28.2µM (no result: GALK inhibitor, Eya2 phos inh, USP2a block)
Cc1cc(N2CCN(C(=O)c3ccco3)CC2)n2nc(-c3cccc(Cl)c3)cc2n1	ClpP mod 35µM
CCOc1ccccc1C(=O)NC1CC2CCCC(C1)N2Cc1nnnn1Cc1ccco1 (stereo not given)	none
COc1ccc(/C=C/C(=O)NCc2cn(C)nc2C)cc1COc1ccc(Cl)cc1Br	ClpP mod 14µM
COc1cc2cc(CN(CCCN3CCOCC3)C(=O)Nc3ccccc3F)c(=O)[nH]c2cc1OC	none (no result: ClpP mod)
COc1ccc(C(=O)N(C)Cc2ccon2)cc1OC1CCN(C(C)C)CC1	none
CCOC(=O)CNc1c(-c2ccc(O)cc2)nc2ccc(Cl)cn12	none
CN(c1ccccc1)S(=O)(=O)c1cccc(C(=O)NC2CCCC2)c1	ClpP mod 32µM (no result: GALK inhibitor)
COc1cc(CNC(=O)c2cnccn2)cc(OC)c1	none (no result: GALK inhibitor, Eya2 phos inh, USP2a block)
[S-]C(=Nc1ccc(Cl)cc1)N[n+]1ccccc1	ClpP mod 28.2µM
O=C(c1cc(-c2cccs2)on1)N1CCOCC1	none
C/C(=N\NC(=O)c1nc2ccccn2c1C)c1cccc([N+](=O)[O-])c1	ClpP mod 18µM
CCN(CC)c1ccc2cc(-c3nc(-c4ccccc4F)no3)c(=O)oc2c1	ClpP mod 25.1µM (no result: GALK inhibitor, Eya2 phos inh, USP2a block)
CCN(CC(=O)NCc1cccs1)C(=O)c1ccc(S(=O)(=O)N(CC)c2ccccc2)cc1	none (no result: GALK inhibitor)
O=C(CSc1nnnn1-c1cccnc1)Nc1ccccc1F	ClpP mod 28µM
CC1CN(C(=O)c2cc(-c3ccc(Cl)s3)nc3ccccc23)CC(C)O1 (stereo not given)	ClpP mod 28µM (no result: GALK inhibitor)
O=C(Nc1cccc2ccccc12)N1CCOCC1	ClpP mod 25µM
Cc1ccc(S(=O)(=O)N2CCOCC2)cc1NC(=O)CSc1nnc2cc(C)c3ccccc3n12	none
CN(C)c1oc(-c2ccccc2Cl)nc1C#N	ClpP mod 14µM
CC1CCN(c2oc(-c3cccc4ccccc34)nc2C#N)CC1	ClpP mod 5.6µM
COc1ccc(NC(=O)COc2coc(CN3CCN(c4ccccc4)CC3)cc2=O)cc1	ClpP mod 28µM (no result: GALK inhibitor)
COc1cc(-c2cc(C(=O)NCc3ccco3)c3ccccc3n2)cc(OC)c1OC	none
NC(=O)c1ccccc1NS(=O)(=O)c1ccc2c(c1)OCCO2	ClpP mod 25µM
COc1cccc(/C=N/NC(=O)c2cccc3ccccc23)c1	none
COc1ccccc1-c1c(C)oc2c(CN3CCOCC3)c(O)ccc2c1=O	none
c1ccc(Sc2cccc3ccccc23)c(CNC2=NCCN2)c1	ClpP mod 3.2µM
COc1ccc(OC)c(Nc2nc(-c3cccc([N+](=O)[O-])c3)nc3ccccc23)c1	none
Cc1cccc(N2CCN(Cc3nc(-c4ccccc4Cl)oc3C)CC2)n1	none (no result: ClpP mod)
COc1ccccc1C(=O)NCCN1CCC(n2c(=O)[nH]c3ccccc32)CC1	none (no result: GALK inhibitor, Eya2 phos inh, USP2a block)
O=C(NC(c1ccc2ccccc2n1)c1cccs1)C1CCN(Cc2cccc(C(F)(F)F)c2)CC1 (stereo not given)	none (no result: GALK inhibitor, Eya2 phos inh, USP2a block)
COc1ccc(C(=O)CCC(=O)Nc2ccc(C)c(Cl)c2)cc1	none (no result: GALK inhibitor, Eya2 phos inh, USP2a block)
Fc1ccc(-c2cc(C(F)(F)F)nc(NCc3cccs3)n2)cc1	ClpP mod 32µM (no result: GALK inhibitor)

Screens from PubChem.
